Pf growth 48h = inhibits P. falciparum growth in the first generation, 48 h; P. falciparum luciferase growth in erythrocytes, 48 h; Potency, µM (titrated, usually from 28.7 µM), inactives show top-dose activity change, negative = inhibition, most hits filed as inhibitors; 310,000 compounds, 5.9% hits; AID 504832; also: potency is read from the fitted curve at half-maximal effect; % is scaled to controls: 0 for no effect and ±100 for the full control effect
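Luciferase-expressing parasites in RBCs, 2% Hct / 0.1% parasitemia final; RPMI 1640 + 0.5% Albumax; 37 C, 5% CO2, one generation; luminescence read-out, lower signal = inhibition.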
NS1 function inh = influenza NS1 inhibition; 270,000 compounds, 0.4% hits; Potency, µM (series often up to 46.1 µM), for inactives: at the top dose activity, positive = more growth; AID 2326; calls by dose curve; also: potency is read from the fitted curve at half-maximal effect; actives are rising curves; nearly all actives have a fitted effect of over 50% in size
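Read-out: OD600 growth recovery of NS1-expressing budding yeast. Cells grown overnight at 30C in -URA glucose medium, washed, resuspended and diluted 1:100 in 2% galactose assay medium, pH 6.0. Same strain lacking NS1 served as positive control.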
CHX counter = counter-screen hit for Shiga toxin inhibitors, cycloheximide; AID 2314; max response, %; 300,000 compounds, 12% hits; cell reporter, cycloheximide protein synthesis inhibition counterscreen; in the data active = max response mostly above about 13%, no sharp cut-off; inactive = mostly below about 14%; also: read at 38.3 µM for the half of the compounds with a filed dose; 0% is about no effect
Shiga toxin inh = blocks Shiga toxin action in Vero cells; Vero cells, Shiga toxin protein synthesis inhibition reporter; inhibition, % at 38.7 µM; 290,000 compounds, 9.2% hits; in the data active = inhibition mostly above about 28%, no sharp cut-off; inactive = mostly below about 43%; also: 0% is about no effect
Pf growth 96h = P. falciparum growth inhibition at 96 hour, primary screen for plastid delayed-death inhibitors. AID 504834. Potency, µM (series often up to 28.7 µM), for inactives: at the highest dose activity change, negative = inhibition, most hits filed as inhibitors. 320,000 compounds, 6.9% hits. P. falciparum luciferase reporter growth, 96 h; also: potency is read from the fitted curve at half-maximal effect; % is scaled to controls: 0 for no effect and ±100 for the full control effect
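Erythrocytes infected with luciferase-expressing P. falciparum were dispensed at 2% hematocrit and 0.05% parasitemia (final), then incubated with compounds 96 hours at 37 C in 5% CO2. Luminescence after detection reagent addition reported growth.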
Sm TGR block = blocks Schistosoma mansoni thioredoxin glutathione reductase | purified TGR, DTNB reduction, TNB absorbance 405 nm | Potency, µM (top dose mostly 114 µM), for the others: top-dose activity change, negative = inhibition, hits mostly inhibitors | 360,000 compounds, 3% hits | AID 485364; also: potency is read from the fitted curve at half-maximal effect; % is scaled to controls: 0 for no effect and ±100 for the full control effect; nearly all actives have a fitted effect of over 60% in size
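Kinetic colorimetric format: TGR-catalysed, NADPH-driven DTNB reduction monitored via TNB absorbance. Enzyme dispensed at 20 nM; compound exposure 15 min at room temperature before reaction start.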
* hit, by the source's call; [ ] = dose if it differs, or a comment. In the library only some 21% were active in any assay of this set; here they are far more common. Unless noted, calls follow the shape of the dose curve; as a rule, active = well fitted curve in the direction sought with a large enough effect; inconclusive = small, poorly fitted or top-dose-only effect, or another doubt; inactive = no such curve, though single readings can be large; an effect the other way counts as inactive or inconclusive.

Results for O=C1OCC(CO)(CO)N=C1NNc1ccc(Cl)c(Cl)c1 ?
Pf growth 48h: inconclusive; NS1 function inh: -63%; CHX counter: 8; Shiga toxin inh: 28; Pf growth 96h: inconclusive; Sm TGR block: -4%

Results for O=C(NCc1ccccn1)C(=O)NCc1ccccn1 ?
Pf growth 48h: 42%; CHX counter: 6; Shiga toxin inh: 10; Pf growth 96h: -4%; Sm TGR block: 8%

Results for Nc1c(C(=O)Nc2ccc(C(F)(F)F)cc2)sc2nc(-c3cccs3)ccc12 ?
Sm TGR block: -3%

How did Cc1cc2c(cc1NS(=O)(=O)c1cccc(C#N)c1)n(C)c(=O)c(=O)n2C do in these assays?
Sm TGR block: 0%

What do the screens show for `CN(c1ccccc1)S(=O)(=O)c1cccc(C(=O)Nc2cccc(C(=O)NC3CC3)c2)c1`?
Pf growth 48h: 5.2µM*; Pf growth 96h: 6.6µM*; Sm TGR block: -3%

How did O=C(Nc1ccc(C(=O)O)cc1)/C(=C\c1ccc([N+](=O)[O-])cc1)NC(=O)c1ccc(Br)cc1 do in these assays?
Pf growth 48h: 1%; CHX counter: -1; Shiga toxin inh: -3; Pf growth 96h: 19%; Sm TGR block: -2%

Results for CC(=O)Oc1cccc(C(=O)Nc2ccc3c(c2)C(=O)N(CC2CCCO2)C3=O)c1 (configuration not stated) ?
Pf growth 48h: inconclusive; NS1 function inh: 10%; CHX counter: 7; Shiga toxin inh: -4; Pf growth 96h: 4%; Sm TGR block: 7%

What do the screens show for `Cc1ccc([N+](=O)[O-])c(C(=O)N/N=C/c2cccs2)c1`?
Pf growth 48h: inconclusive; NS1 function inh: -11%; CHX counter: 22*; Shiga toxin inh: 48; Pf growth 96h: inconclusive; Sm TGR block: -4%

Results for Cc1c(Cl)c([N+](=O)[O-])nn1CC(=O)NCc1ccc(Cl)cc1 ?
Pf growth 48h: -9%; NS1 function inh: 10%; CHX counter: -1; Shiga toxin inh: 8; Pf growth 96h: inconclusive; Sm TGR block: -12%

What do the screens show for `Cc1nn(-c2ccccc2)nc1C(=O)c1c(C)[nH]n(-c2ccccc2)c1=O`?
Pf growth 48h: -12%; NS1 function inh: -2%; CHX counter: 16; Shiga toxin inh: -4; Pf growth 96h: 14%; Sm TGR block: 1%

What do the screens show for `O=[N+]([O-])c1cccc(/C=N/Nc2nccnc2Cl)c1`?
Pf growth 48h: 169%; NS1 function inh: 6%; CHX counter: 42*; Shiga toxin inh: 77*; Pf growth 96h: 86%; Sm TGR block: 9%

How did CCOc1ccc(NC(=O)c2c(NCc3ccc(C)o3)sc3c2CCCCC3)cc1 do in these assays?
Sm TGR block: 8.9µM*

Results for COc1ccc(C2=NOC(C(=O)Nc3ccc(C)cc3)C2)cc1OC (configuration not stated) ?
NS1 function inh: -18%; CHX counter: -2; Shiga toxin inh: -20; Pf growth 96h: -3%; Sm TGR block: 2%

How did Cc1ccc(O)c(-c2cc(C(=O)Nc3ccc(S(=O)(=O)Nc4nc(C)cc(C)n4)cc3)[nH]n2)c1 do in these assays?
Pf growth 48h: inconclusive; NS1 function inh: inconclusive; CHX counter: -5; Shiga toxin inh: -14; Pf growth 96h: 13µM*; Sm TGR block: -3%

How did CCCNC(=O)NC(=O)CSc1nnc(-c2c[nH]c3ccccc23)o1 do in these assays?
Pf growth 48h: -1%; NS1 function inh: -2%; CHX counter: -3; Shiga toxin inh: -9; Pf growth 96h: -12%; Sm TGR block: 0%

What do the screens show for `Cc1ccc(S(=O)(=O)Cn2nnnc2C(c2ccccc2)N2CCN(c3ccccc3)CC2)cc1` (configuration not stated)?
Pf growth 48h: 13µM*; NS1 function inh: inconclusive; CHX counter: -3; Shiga toxin inh: -3; Pf growth 96h: inconclusive; Sm TGR block: -35%

How did Cc1ccc(NC(=O)CCCc2nc3ccccc3c(=O)[nH]2)c(Cl)c1 do in these assays?
Pf growth 48h: inconclusive; Pf growth 96h: inconclusive; Sm TGR block: -14%

What do the screens show for `Cc1cc(OCc2cc(C(=O)N(C)CCCN3CCOCC3)no2)cc(C)c1Cl`?
Pf growth 48h: inconclusive; NS1 function inh: 4%; CHX counter: 18; Shiga toxin inh: 27; Pf growth 96h: 11%; Sm TGR block: -20%

How did COc1ccc(CC(=O)OCC(=O)NC(=O)NC23CC4CC(CC(C4)C2)C3)cc1 do in these assays?
NS1 function inh: 6%; CHX counter: 8; Shiga toxin inh: -18; Pf growth 96h: -3%; Sm TGR block: -15%

What do the screens show for `Cc1ccc(C)c(N2CCN(C(=O)c3ccc(NC4=NC5CS(=O)(=O)CC5S4)cc3)CC2)c1` (configuration not stated)?
Pf growth 48h: -1%; NS1 function inh: 18%; CHX counter: -5; Shiga toxin inh: -3; Pf growth 96h: 10µM*; Sm TGR block: 1%

Results for CC(C)CCNC(=O)c1ccc2c(c1)NC(=O)C(CS(=O)(=O)Cc1cccc(Br)c1)N2 (configuration not stated) ?
Sm TGR block: 50µM*

What do the screens show for `Cc1ccc2oc3c(c(=O)c2c1)C(c1ccc(F)cc1)N(CCCN1CCOCC1)C3=O` (configuration not stated)?
NS1 function inh: 7%; CHX counter: 9; Shiga toxin inh: -11; Pf growth 96h: inconclusive; Sm TGR block: 32µM*

How did O=C(O)C[C@@H](CNC(=O)COc1ccc2ccc(=O)oc2c1)c1ccc(Cl)cc1 do in these assays?
Pf growth 48h: -1%; NS1 function inh: 9%; CHX counter: -4; Shiga toxin inh: -5; Pf growth 96h: -3%; Sm TGR block: -14%

What do the screens show for `COC(=O)c1ccc(OCC2c3cc(OC)c(OC)cc3CCN2C(=O)C2CC2)cc1` (configuration not stated)?
Pf growth 48h: 12µM*; NS1 function inh: -5%; CHX counter: 2; Shiga toxin inh: 1; Pf growth 96h: inconclusive; Sm TGR block: 0%

Results for CCC(=O)Nc1ccc2c(c1)Cc1cc(NC(=O)CC)ccc1-2 ?
Pf growth 48h: 8%; NS1 function inh: 7%; CHX counter: -3; Shiga toxin inh: -9; Pf growth 96h: 0%; Sm TGR block: 0%

Results for Cc1c(NC(=O)c2ccc(Cl)cc2)cc(C(C)C)c(O)c1S(=O)(=O)c1ccc(Cl)cc1 ?
Sm TGR block: 2%

Results for c1ccc2c(c1)CCN(C1=Nc3cccc4cccc1c34)C2 ?
Pf growth 48h: inconclusive; CHX counter: 35*; Shiga toxin inh: 49*; Pf growth 96h: inconclusive; Sm TGR block: -2%

Results for CCc1ccc(C2C(C(=O)Nc3ccccc3OC)=C(C)Nc3nc(SCc4ccccc4)nn32)cc1 (configuration not stated) ?
Sm TGR block: 2%

How did O=C(NCc1nc2ncc(Br)cc2[nH]1)c1ccccc1 do in these assays?
Pf growth 48h: 33%; NS1 function inh: -5%; CHX counter: 15*; Shiga toxin inh: 48; Pf growth 96h: 42%; Sm TGR block: 0%

Results for Cc1ccc(C)c(Cn2c(=O)c3c(nc4n3CCN4c3ccc(F)cc3)n(C)c2=O)c1 ?
Sm TGR block: -13%

Results for C=CCn1c(C)cc(C(=O)Cn2ncc(Cl)c(Cl)c2=O)c1C ?
Pf growth 48h: 3%; NS1 function inh: 4%; CHX counter: 42*; Shiga toxin inh: 73*; Pf growth 96h: 9%; Sm TGR block: 40µM*

Bioassay records as filed in PubChem BioAssay.
